Experimental data reported in PubChem BioAssay (Tox21).
Inconclusive results are not listed. A number with no mark means an inactive call. Calls come from the whole dose curve.

Biological target: Peroxisome proliferator-activated receptor gamma (Homo sapiens) (UniProt P37231)
Assay: qHTS assay to identify small molecule antagonists of the peroxisome proliferator-activated receptor gamma (PPARg) signaling pathway (AID 743191); note: nearly all actives have a fitted effect of over 30% in size
Conditions: HEK293H PPARg-UAS-bla, beta-lactamase ratio, antagonist, 17 h; series mostly up to 62.6 µM; ratio activity, negative = inhibition: at the top concentration
Source text: U.S. Tox21 Program National Center for Advancing Translational Sciences [NCATS] NIH Chemical Genomics Center [NCGC] U.S. Environmental Protection Agency [EPA] National Institutes of Environmental Health Sciences [NIEHS] National Toxicology Program [NTP] U.S. Food and Drug Administration [FDA] Tox21 Assay Overview: The peroxisome proliferator-activated receptors (PPARs) are lipid-activated transcription factors of the nuclear receptor superfamily with three distinct subtypes namely PPAR alpha, PPAR delta (also called PPAR beta) and PPAR gamma (PPARg). All these subtypes heterodimerize with Retinoid X receptor (RXR) and these heterodimers regulate transcription of various genes. PPAR-gamma receptor (glitazone receptor) is involved in the regulation of glucose and lipid metabolism. To identify the compounds that inhibit PPAR-gamma signaling, GeneBLAzer PPAR gamma UAS-bla HEK293H cell line (Invitrogen, Carlsbad, CA, USA) containing a beta-lactamase reporter gene under control of an Upstream Activator Sequence (UAS) was used to screen the Tox21 compound library.
Tox21 Assay Protocol Summary: PPARg-bla cells were dispensed at 3000 cells/6uL/well in 1536-well black wall/clear bottom plates using a Multidrop Combi (Thermo Fisher Scientific, Waltham, MA) dispenser. After the assay plates were incubated at 37C and 5% CO2 for 5 h, 23 nL of compounds dissolved in DMSO, positive controls or DMSO only was transferred to the assay plate by a Pintool station (Kalypsys, San Diego, CA). The assay plates were incubated at 37C for 17 h. After 1 uL of LiveBLAzerTM B/G FRET substrate was added using a Bioraptr Flying Reagent Dispenser (FRD) workstation (Beckman Coulter, Indianapolis, IN, USA), the plates were incubated at room temperature for 1 h, and fluorescence intensity was measured by an Envision plate reader (PerkinElmer, Shelton, CT).
% is set by controls: 0 for no effect and ±100 for the full control effect.

Chain of Peroxisome proliferator-activated receptor gamma (Homo sapiens) (P37231 whole entry, looked up): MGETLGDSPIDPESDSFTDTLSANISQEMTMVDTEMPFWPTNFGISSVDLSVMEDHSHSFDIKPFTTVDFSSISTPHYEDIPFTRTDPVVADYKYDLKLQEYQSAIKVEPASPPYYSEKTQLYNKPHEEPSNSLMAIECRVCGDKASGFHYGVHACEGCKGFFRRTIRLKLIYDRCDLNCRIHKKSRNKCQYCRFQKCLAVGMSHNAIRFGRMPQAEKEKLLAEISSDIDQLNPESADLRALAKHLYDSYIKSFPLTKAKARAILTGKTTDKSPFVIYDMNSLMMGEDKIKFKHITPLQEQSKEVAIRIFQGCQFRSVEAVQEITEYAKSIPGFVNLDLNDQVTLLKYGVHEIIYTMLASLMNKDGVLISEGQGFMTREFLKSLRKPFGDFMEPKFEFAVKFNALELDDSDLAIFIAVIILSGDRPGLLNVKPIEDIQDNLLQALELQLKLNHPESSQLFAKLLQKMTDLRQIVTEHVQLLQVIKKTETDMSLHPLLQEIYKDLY

Row | Compound | ratio activity, negative = inhibition
1 | CC(C)(C)OC(=O)N1C[C@@H](F)C[C@H]1C(=O)O | -11.5% [at 81.1 µM]
2 | CC1CCN(CCCC(=O)c2ccc(F)cc2)CC1 | 2.48%
3 | Cc1nccn1CC1CCc2c(c3ccccc3n2C)C1=O (stereo not given) | -7.7%
4 | CC1=CC(C)C(C=O)C(C)C1 (stereo not given) | 9.62%
5 | CCC(C(=O)NC(N)=O)c1ccccc1 (stereo not given) | -22.4%
6 | CC(C)CCOC(=O)CC(C)C | -1.01%
7 | Nc1cc(N)cc(C(=O)O)c1 | 12.3%
8 | C=CCSCC1Nc2cc(Cl)c(S(N)(=O)=O)cc2S(=O)(=O)N1 (stereo not given) | 4.64%
9 | CC(CCO)CCCC(C)(C)O (stereo not given) | 7.08%
10 | Cc1ncc(CSSCc2cnc(C)c(O)c2CO)c(CO)c1O | 2.24%
11 | CCCCCOC(=O)Nc1nc(=O)n([C@@H]2O[C@H](C)[C@@H](O)[C@H]2O)cc1F | 3.18%
12 | O=C(O)c1cccc(C(=O)O)n1 | 2.36%
13 | NC(=O)CCCCC1CCSS1 (stereo not given) | 4.67%
14 | COc1cccc(OC)c1 | 22.2%
15 | Cc1ccc(Nc2ccc(O)c3c2C(=O)c2ccccc2C3=O)cc1 | 2.82%
16 | O=S(=O)(O)c1ccccc1O | 5.17%
17 | NC(=O)Nc1nc2ccccc2[nH]1 | 1.6%
18 | CC(C)(O)C(=O)c1ccc(OCCO)cc1 | -10.3%
19 | CCCCN(CCO)CCO | -8.27%
20 | CCCc1ccc(N)cc1 | -7.1%

Row | Compound | ratio activity, negative = inhibition
21 | CCOC(=O)Cn1c(=O)sc2cccc(Cl)c21 | 14.9%
22 | CCN1CCN(c2cc3c(cc2F)c(=O)c(C(=O)O)cn3C2CC2)CC1 | 4.89%
23 | NC1CCN(c2cccc(Cl)n2)CC1 | -11.1%
24 | COC(=O)CCCC(=O)O | 6.18%
25 | O=C(O)C(O)[C@H](O)[C@@H](O)[C@H](O)[C@H](O)CO (stereo not given in full) | 15.9% [at 81.1 µM]
26 | Nc1nc2c(ncn2CCC(CO)CO)c(=O)[nH]1 | -9.03%
27 | CC(=O)c1ccc(C)cc1 | 15.5%
28 | CC(C)(C)CC(C)(C)N | 1.25%
29 | O=C(O)CCNC(=O)c1ccc(N=Nc2ccc(O)c(C(=O)O)c2)cc1 | 13.2%
30 | COc1cc(O)cc(O)c1 | 1.57%
31 | CCC(=O)Nc1cccc(N)c1 | -16.4%
32 | CCCCCCCCN(C)CCCCCCCC | -8.16% [at 81.1 µM]
33 | CCO[Si](CCCN=C=O)(OCC)OCC | -17%
34 | CCn1cc(C(=O)O)c(=O)c2cc(F)c(N3CCN(C)CC3)cc21 | 5.83% [at 29.1 µM]
35 | O=S(=O)(c1cccc2cnccc12)N1CCCNCC1 | -7.09%
36 | CC(C)(O)c1ccccc1 | 2.37%
37 | C[C@H](O)C(=O)Nc1c(I)c(C(=O)NC(CO)CO)c(I)c(C(=O)NC(CO)CO)c1I | -7.16%
38 | CCCC(C)C(=O)O (stereo not given) | -0.203%
39 | COC(=O)CCCCCCCCC(=O)OC | -13.5% [at 81.1 µM]
40 | c1ccc(CCCc2ccccn2)cc1 | -7.57%
